Measured values reported in PubChem BioAssay (NCI).
The panel holds about 83,000 compounds, 20% with a hit somewhere; the sample as a whole holds those more often.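 Negative percent growth values reflect cell death: -40 means 40% of the cells present at the start died, and -100 means all died.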 Activity calls are given as the source filed them. How the source made its calls: active means growth percent below 10; inactive means the rest.

Tests used:
Test in all cases: NCI-60 one-dose screen, 48 h (100 = growth as untreated, 0 = no growth, -100 = all killed)
Details in all cases: 10 µM
[1] = tested on: NCI-H23 lung
[2] = tested on: NCI-H226 lung
[3] = tested on: NCI-H322M lung
[4] = tested on: HOP-62 NSCLC
[5] = tested on: NCI-H460 lung
[6] = tested on: HOP-92 NSCLC
[7] = tested on: NCI-H522 lung
[8] = tested on: A549/ATCC NSCLC
[9] = tested on: 786-0 renal
[10] = tested on: COLO 205 colon

Measured: growth

CCOC(=O)CSC(=S)SCC(=O)OCC
inactive: [1] 110% | [2] 106% | [3] 118% | [4] 105% | [5] 107% | [6] 108% | [7] 67.7% | [8] 99% | [9] 103% | [10] 127%

COc1nc2c(c(=O)[nH]1)C(c1ccc(Oc3ccnc4cc(Cl)ccc34)c(OC)c1)C=C(c1cc(OC)c(OC)c(OC)c1)N2 (centres undefined)
inactive: [1] 95.3% | [2] 96.6% | [3] 95.2% | [4] 116% | [5] 102% | [6] 82.1% | [7] 93.3% | [8] 101% | [9] 95% | [10] 102%

CC1=CC2OC34COC3CC(OC(=O)C(F)(F)F)C4(C)C2(C)CC1 (centres undefined)
inactive: [1] 110% | [2] 98.7% | [3] 96.1% | [4] 97.4% | [5] 104% | [6] 104% | [7] 103% | [8] 97.8% | [9] 101% | [10] 99.7%

Cn1c(N)c(N=Cc2ccccc2)c(=O)n(C)c1=O
inactive: [1] 103% | [2] 108% | [3] 114% | [4] 96.3% | [5] 114% | [6] 102% | [7] 101% | [8] 105% | [9] 103%

COc1c(-c2c3sc(=O)[nH]c3nc3c2c(=O)[nH]n3C(C)C)cc2c(c1OC)OCO2
inactive: [1] 100% | [2] 85.8% | [3] 92.2% | [4] 94.5% | [5] 107% | [6] 72.2% | [7] 86% | [8] 95.8% | [9] 86.5% | [10] 117%

COc1ccc(Nc2ccnc(N3CCN(c4ccnc5cc(Cl)ccc45)CC3)n2)cc1
inactive: [3] 14.4% | [4] 16.5%
active: [1] 9.35% | [2] 1.67% | [5] 4.6% | [6] -21.9% | [7] -17.9% | [8] 7.39% | [9] 7.79% | [10] -7.2%

O=C(/C=C/c1ccc(Cl)cc1)c1ccc(Br)cc1
inactive: [1] 94.6% | [2] 108% | [3] 91.2% | [4] 97.2% | [5] 109% | [6] 111% | [7] 82.6% | [8] 102% | [9] 81.1% | [10] 110%

CS(=O)(=O)Nc1ccc(Nc2c3ccccc3nc3cc(Cl)ccc23)cc1
active: [2] -4.26% | [5] 8.44% | [6] -10.7% | [8] 9.01%
inactive: [1] 42.7% | [3] 50.6% | [4] 25% | [7] 16.2% | [9] 19.6% | [10] 43.1%

COCCOC(=O)NC(=O)Nc1ccc(C(=O)c2ccc(Cl)cc2)cc1
inactive: [1] 36.2% | [2] 46.2% | [3] 57.9% | [4] 28.5% | [5] 23.3% | [6] 32.9% | [7] 10.7% | [8] 41.8% | [9] 47% | [10] 13.4%

Cc1ccc(C2C=C(c3ccc(Cl)cc3)N=C3SC=CN32)c(Br)c1 (centres undefined)
inactive: [1] 85% | [2] 55.5% | [3] 85.5% | [4] 96.5% | [5] 84.4% | [6] 80.6% | [7] 80.7% | [8] 86.3% | [9] 93.1% | [10] 91.1%

CCCCCCCCCCCC(c1ccccc1)N(C)C (centres undefined)
inactive: [1] 102% | [2] 97.2% | [3] 103% | [4] 119% | [5] 105% | [6] 74.2% | [7] 103% | [8] 97.5% | [9] 104% | [10] 101%

C[C@]12CC[C@H]3[C@@H](CCC4=CC(=O)CC[C@@]43C)[C@@H]1CC[C@@H]2c1csc(N)n1
inactive: [1] 36.2% | [2] 60.1% | [3] 110% | [4] 70.2% | [5] 42.4% | [6] 65.4% | [7] 63.1% | [8] 60.7% | [9] 68.1% | [10] 25.6%

CC(=O)O[C@H]1CC[C@@]2(C)[C@@H](CC[C@@H]3[C@@H]2CC[C@]2(C)C=C(C=O)C[C@@H]32)C1
inactive: [1] 73.6% | [2] 119% | [3] 90.9% | [4] 33.3% | [5] 103% | [6] 76.2% | [7] 93.1% | [8] 95.3% | [9] 102% | [10] 95.4%

COc1ccc(/C=C2\CCC3C(CCCC34OCCO4)C2=O)cc1 (centres undefined)
inactive: [1] 94.2% | [2] 97.8% | [3] 79.5% | [4] 99.3% | [5] 105% | [6] 92.3% | [8] 89.7% | [9] 96.2% | [10] 94.5%
active: [7] -1.7%

Oc1ccc(/C=N\Nc2ccccn2)c(O)c1
active: [1] 1.98% | [3] -5.61% | [4] 2.96% | [5] 3.15% | [9] -13.2%
inactive: [2] 41.7% | [6] 38.1% | [7] 23.7% | [8] 26.6% | [10] 69.1%

Cc1ccc(/C=C2\CN(Cc3cn(CCNc4ccnc5cc(Cl)ccc45)nn3)C/C(=C\c3ccc(C)cc3)C2=O)cc1
active: [1] -26.8% | [2] -66.9% | [3] 5.6% | [4] -64.5% | [5] -51% | [6] -42.6% | [7] -49.5% | [8] -17.2% | [9] -36% | [10] -66.7%

COc1ccc(C(=O)n2nc(CC(=O)NCc3ccccc3)nc2N)cc1
inactive: [1] 108% | [2] 106% | [3] 95.4% | [4] 108% | [5] 115% | [6] 111% | [7] 104% | [8] 109% | [9] 97% | [10] 117%

CC1(C)CC(OCCCC[P+](c2ccccc2)(c2ccccc2)c2ccccc2)CC(C)(C)N1O
inactive: [2] 12.7% | [4] 13.3%
active: [1] 4.57% | [3] 9.8% | [5] 2.69% | [6] -41.4% | [7] -14.3% | [8] 6.09% | [9] -12.4% | [10] -55.3%

CCOC(=O)C(CCC1=NC(C)(C)CC(C)O1)C(=O)OCC (centres undefined)
inactive: [1] 77.7% | [2] 95.1% | [3] 137% | [4] 93.8% | [5] 51.5% | [6] 95.3% | [7] 62.5% | [8] 101% | [9] 107% | [10] 92%

Nc1ncc(-c2ccc(C(F)(F)F)cc2)c(NC2CCCCCC2)n1
inactive: [1] 11.9% | [2] 39.6% | [3] 66.7% | [4] 57.7% | [5] 44.9% | [8] 18.6% | [9] 51.3% | [10] 38.5%
active: [6] -12.1% | [7] -6.45%

COc1ccc(OC)c([N+](=O)[O-])c1C=O
inactive: [1] 107% | [2] 92% | [3] 101% | [4] 78.2% | [5] 108% | [6] 91.1% | [7] 76.9% | [8] 101% | [9] 110% | [10] 124%

O=c1oc2cc(OS(=O)(=O)C3CC3)ccc2c2c1CCCCCC2
inactive: [1] 70.4% | [2] 67.2% | [3] 104% | [4] 83.2% | [5] 86.2% | [6] 85.2% | [7] 79.2% | [8] 69.6% | [9] 93% | [10] 40.9%

Cc1nc2sccn2c1-c1csc(Nc2cccc(Cl)c2C)n1
inactive: [1] 52.1% | [2] 57.3% | [3] 81% | [4] 79.3% | [5] 61.2% | [6] 16.3% | [7] 41.8% | [8] 37.5% | [9] 63.3% | [10] 69.7%

CCOC(=O)c1c(C(F)(F)F)n([O-])c2ccc(OC)cc2[n+]1=O
inactive: [1] 30.3% | [2] 47.4% | [3] 58% | [4] 17.1% | [5] 18.7% | [8] 26.8% | [9] 42.2% | [10] 31.1%
active: [6] -34.7% | [7] -25.9%

CCCCN(CCCC)c1ccc(C(=NC(C)CCCN(CC)CC)c2ccc(N(C)C)cc2)cc1 (centres undefined)
active: [1] -60.3% | [2] -34.9% | [3] -14.2% | [4] -80.4% | [5] -76.9% | [6] -45.5% | [7] -66.8% | [8] -16.4% | [9] -86.4% | [10] -88.4%

COc1cc(CSc2nc3ccc(Cl)cc3c(=O)n2-c2ccccc2)cc(OC)c1OC
inactive: [1] 79% | [2] 89.2% | [3] 85.7% | [4] 72% | [5] 96.6% | [6] 89% | [7] 38.5% | [8] 73.9% | [9] 89.3% | [10] 84.5%

CCOC(=O)CNC(=O)Nc1ccc(Oc2ccc(NC(=O)NCC(=O)OCC)cc2)cc1
inactive: [1] 104% | [2] 98.8% | [3] 96.3% | [4] 96.1% | [5] 101% | [6] 92.2% | [7] 96.2% | [8] 90.6% | [9] 105% | [10] 105%

COc1cc(-c2cc(/C=C/C(C)=O)[nH]n2)cc(OC)c1OC
active: [7] -66%
inactive: [1] 87.7% | [2] 81.7% | [3] 79.4% | [4] 84.2% | [5] 95.2% | [6] 74.9% | [8] 86.2% | [9] 84.5% | [10] 93.4%
